Hit rate of the full screen: of about 1,500 compounds, about 390 (26%) were called active. How the calls were made is not given here. Not all results are given here. Potency and affinity values are given separately.
Biological target: Histone-lysine N-methyltransferase NSD2 (Homo sapiens) (UniProt O96028)
Test: blockers of NSD2 H4 peptide methylation – biochemical, AlphaScreen, cherry-picked samples, dose response (AID 1053173);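 further: 0% = neutral control wells and -100% = positive control wells on each plate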
Conditions: 120 min; series mostly up to 10 µM; activity change, negative = inhibition: at the top concentration

Chain of Histone-lysine N-methyltransferase NSD2 (Homo sapiens) (O96028 whole entry, looked up): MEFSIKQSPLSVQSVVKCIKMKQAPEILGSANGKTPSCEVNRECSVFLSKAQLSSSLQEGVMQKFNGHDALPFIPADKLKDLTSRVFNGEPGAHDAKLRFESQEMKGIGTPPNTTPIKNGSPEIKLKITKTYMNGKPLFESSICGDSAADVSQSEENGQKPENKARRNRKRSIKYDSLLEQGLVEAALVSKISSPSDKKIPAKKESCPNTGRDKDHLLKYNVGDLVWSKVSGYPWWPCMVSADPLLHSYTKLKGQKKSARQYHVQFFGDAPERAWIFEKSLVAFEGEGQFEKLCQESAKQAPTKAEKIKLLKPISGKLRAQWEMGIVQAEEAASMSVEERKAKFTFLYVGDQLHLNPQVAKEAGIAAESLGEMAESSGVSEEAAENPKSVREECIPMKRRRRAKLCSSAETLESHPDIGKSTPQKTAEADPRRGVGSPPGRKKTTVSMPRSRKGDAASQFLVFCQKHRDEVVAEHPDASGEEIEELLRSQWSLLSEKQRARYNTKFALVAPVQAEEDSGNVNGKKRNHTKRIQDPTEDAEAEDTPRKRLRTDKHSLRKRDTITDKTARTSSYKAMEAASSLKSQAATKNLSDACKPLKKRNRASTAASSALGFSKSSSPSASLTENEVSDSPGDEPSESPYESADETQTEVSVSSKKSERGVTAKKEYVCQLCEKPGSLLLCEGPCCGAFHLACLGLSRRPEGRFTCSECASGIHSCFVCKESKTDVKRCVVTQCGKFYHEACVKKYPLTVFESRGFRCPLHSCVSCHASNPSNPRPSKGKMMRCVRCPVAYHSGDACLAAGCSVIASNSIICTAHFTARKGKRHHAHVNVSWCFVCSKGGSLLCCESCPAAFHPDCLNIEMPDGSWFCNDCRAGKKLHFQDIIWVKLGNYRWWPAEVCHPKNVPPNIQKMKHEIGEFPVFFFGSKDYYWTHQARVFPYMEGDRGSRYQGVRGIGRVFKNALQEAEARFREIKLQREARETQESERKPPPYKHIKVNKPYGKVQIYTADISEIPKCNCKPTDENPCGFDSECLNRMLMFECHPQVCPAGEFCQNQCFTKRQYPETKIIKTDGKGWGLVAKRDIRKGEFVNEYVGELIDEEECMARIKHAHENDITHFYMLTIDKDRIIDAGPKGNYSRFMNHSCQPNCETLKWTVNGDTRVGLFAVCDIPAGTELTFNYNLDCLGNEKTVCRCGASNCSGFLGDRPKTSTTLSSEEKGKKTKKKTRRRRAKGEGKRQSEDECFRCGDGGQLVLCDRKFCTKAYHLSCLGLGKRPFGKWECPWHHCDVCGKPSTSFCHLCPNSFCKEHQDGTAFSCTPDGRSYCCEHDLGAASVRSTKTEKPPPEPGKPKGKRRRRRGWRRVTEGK

Activity change, negative = inhibition, inactive:
CC1(C)NC(=O)N(CCOCCOc2c(Cl)cc(Cl)cc2Cl)C1=O -1.71%
COc1ccc(CC(=O)NC2CCCCCC2)c(OC)c1 6.08%
CC(C)=NOCC(=O)Nn1c(COc2c(C)cccc2C)nc2ccccc2c1=O -2%
Cc1cc(-c2n[nH]c(=S)n2N=Cc2cccc(OCc3ccccc3)c2)n[nH]1 -12.1%
COc1ccc2nc3cccc(OC)c3nc2c1 -3.46%
C=CCOCC(O)Cn1c(N2CCCC2)nc2c1c(=O)n(C)c(=O)n2C (configuration not stated) -1.1%
CSCCC(NC(=O)c1ccccc1Cl)C(=O)NCC(c1ccc(F)cc1)N1CCOCC1 (configuration not stated) -2.03%
COc1cc(C(=O)NC(C)c2ccc3ccccc3c2)cc(Cl)c1O (configuration not stated) -0.34%
COc1cccc(-c2nn3c(-c4ccco4)nnc3s2)c1 1.6%
COc1ccc(-c2nnc3n2N=C(C)CS3)cc1 1.71%
Cn1c(=O)[nH]c2nnc(-c3ccc(Cl)c(Cl)c3)nc2c1=O 4.68%
CCOc1ccccc1NC(=O)C1CCCN1C(=O)c1cccs1 (configuration not stated) 2.24%
CSc1nc(N)nc(N(C)C)n1 2%
O=C(COC(=O)c1ccccc1F)NC1CC1 3.74%
CCOc1ccc(C(CC(=O)O)NC(=O)C23CC4CC(CC(C4)C2)C3)cc1OC (configuration not stated) -0.984%
Cc1nc([N+](=O)[O-])c(C(=O)OCc2ccccc2F)n1C -1.64%
CNc1c(N)n(Cc2ccccc2)c(=O)[nH]c1=O -0.252%
Cc1ccccc1CS(=O)(=O)CC(O)CN1CCCC1=O (configuration not stated) -1.97%
Nc1c(C(=O)NCc2ccc(F)cc2)c2nc3ccccc3nc2n1CCCN1CCOCC1 14.2%
CCc1ccc(NC(=O)c2cc(-c3ccc4c(c3)OCO4)on2)cc1 6.08%
CCc1ccc(N(CC(=O)NCc2ccc3c(c2)OCO3)C(=O)c2csnn2)cc1 -2.38%
COc1ccc2c(c1)c1nc3ccccc3nc1n2CCn1c(=O)oc2ccccc21 -3.95%
COc1ccc(C)cc1COC(=O)c1[nH]c(C)c(C(C)=O)c1C 3.9%
COc1ccc(N(CC(=O)NCCSc2ccccn2)S(C)(=O)=O)cc1 -0.405%
COc1ccc(CNC(=O)CCCn2nc(C)c([N+](=O)[O-])c2C)cc1OC 4.54%
Cc1nc2cc(C(=O)NCc3cccnc3)ccc2n1-c1ccc(F)cc1F -0.772%
Cc1ccc(C(=O)NCCn2c(N)c(C#N)c3nc4ccccc4nc32)cc1 -3.26%
CCOC(=O)CNC(=O)N1CCC(CCC(=O)N(C)Cc2ccccc2)CC1 0.842%
CCCC(=O)Nc1ccc(C(=O)O)cc1NC(=O)CCC 0.918%
O=C(O)c1ccc2cccnc2c1O 0.387%
COc1cccc(NC(=O)c2ccc3c(c2)OCCO3)c1 -3.43%
COc1ccc(-c2ncncc2-c2ccccc2)c(O)c1 -2.82%
O=C1C=CC(=O)N1c1ccc(N2CCCCC2)cc1 -1.43%
Cc1c([N+](=O)[O-])cc(N2C(=O)C=CC2=O)cc1[N+](=O)[O-] -0.132%
CCOC(=S)SCC(=O)Nc1nc(C)c(C)s1 8.33%
O=C(Nc1nnc(SCc2cccc3ccccc23)s1)C1COc2ccccc2O1 (configuration not stated) -6.81%
NC(=O)C1Cc2ccccc2CN1S(=O)(=O)c1ccc(Cl)s1 (configuration not stated) -1.03%
COc1ccccc1N(C)S(=O)(=O)c1ccc(C(=O)NC2CCCCCC2)cc1 -1.27%
COc1cc(OC)c(C(=O)OC(C)C(=O)NCc2ccc3c(c2)OCO3)cc1OC (configuration not stated) -5.27%
C/C(=N\NC(=O)c1nnn(-c2nonc2N)c1C)c1ccc(-c2ccccc2)cc1 1.79%
CC(=O)c1c(C)[nH]c(C(=O)Nc2ccc(C)cc2Br)c1C -5.53%
O=c1cc(C=NNc2ccccc2)[nH]c(=O)[nH]1 -4.13%
O=C(O)c1cc(N/N=C/c2ccc3c(c2)OCO3)ccc1Cl -0.549%
Cc1noc(C)c1S(=O)(=O)N1CCN(S(=O)(=O)c2ccccc2C#N)CC1 4.24%
CCCC(CCC(=O)Nc1cccc([N+](=O)[O-])c1)C(=O)O (configuration not stated) -0.707%
COc1cc(C(=O)Oc2cccc(/C=N/NC(=O)c3cccnc3)c2)cc(OC)c1OC -2.82%
CNC(=S)NC(CC(=O)OC)c1ccc2c(c1)OCO2 (configuration not stated) 3.44%
CC[n+]1c(/C=C/Nc2ccccc2)oc2ccccc21 0.086%
Cc1cc(Cl)c(OCCN2C(=O)NC(C)(C)C2=O)c(Br)c1 -0.445%
COc1ccc(/C=C/C(=O)OCC(=O)NCC2CCCO2)cc1 (configuration not stated) 3.92%
COc1ccccc1CN(Cc1cc2cc3c(cc2[nH]c1=O)OCCO3)Cc1nnnn1Cc1ccco1 -4.86%
CCOC(=O)CN(C(=O)COc1nc(-c2ccccc2)cc(C)c1C#N)c1ccccc1 -0.665%
COc1cc(N)c(C(=O)c2nccc3cc(OC)c(OC)cc23)cc1OC -2.98%
COc1ccc(C(=O)Cc2nnc(C)s2)cc1 -1.01%
COc1ccc(C(=O)Nc2ccc3[nH]ccc3c2)cc1OC 4.26%
C/C(=N/NC(=O)CCc1ccccc1)c1ccco1 -2.07%
Cc1ccccc1NC(=O)CN1CCC(C(=O)c2ccc3c(c2)OCCO3)CC1 -2.43%
COc1ccc(C2=NNC(c3cccs3)=Nc3ccc(OC)cc32)cc1 -11.7%
COc1ccc(-n2nnnc2-c2cnc(N3CCCC3)nc2C(F)(F)F)cc1 1.7%
Cc1cc(C)n(-c2ncccc2[N+](=O)[O-])n1 -2.95%
O=[N+]([O-])c1cc2ncccc2c2ncccc12 -1.34%
COc1ccc(/C=C(\C#N)C(=O)N2COCC2(C)C)cc1 -1.43%
COc1ccc(NC(=O)CN(C)S(=O)(=O)c2ccc(C)cc2)c([N+](=O)[O-])c1 -2.22%
C=CCc1cccc2cc(C(=O)Nc3ccc(NC(C)=O)cc3)c(=O)oc12 0.142%
COC(=O)c1cc(NC(=O)Nc2cc(OC)ccc2OC)cc(C(=O)OC)c1 0.332%
N=C1/C(=C\c2ccc(Br)o2)C(=O)N=C2SC(CC(=O)N3CCCCC3)=NN12 -4.58%
COc1ccc(/C=C2\N=C(C(C)(C)C)OC2=O)c(OC)c1 -1.37%
O=C(c1ccccc1F)N(Cc1cccs1)C1CCS(=O)(=O)C1 (configuration not stated) -3.94%
Cc1ccc(C(=O)Nc2ccc(Cl)cc2C(F)(F)F)c(Cl)c1 0.435%
CCC1=[N+]([O-])C(C)(/C(C)=N\O)N(O)C1(C)C (configuration not stated) 3.64%
COc1cc(NC(=O)c2[nH]c(C)c(C(C)=O)c2C)cc(OC)c1OC -2.22%
COc1ccc(C2SCCN2S(=O)(=O)c2ccccc2)cc1 (configuration not stated) 1.06%
